PubChem BioAssay
Where “and” joins values, the source holds several entries; their conditions need not be identical. Identical values can stand only once. Calls of active or inactive are those of the source.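 Rule for the calls: active = compounds whose cell count with miR-34 switched on is under 0.7 times the count with it off; inactive = the rest.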

Assay: sensitizers of A549 cells to miR-34 induction, primary screen, imaging, A549 dox-inducible miR-34, nuclei and caspase counts (AID 1347080); note: test concentration not given here
Conditions: A549 miR-34 inducible, Hoechst nuclei count, 48 h; stronger effect = lower value; cell number ratio, induced over uninduced

Structure (SMILES) | fold change
C[C@@](Cc1ccc(O)c(O)c1)(NN)C(=O)O | 0.855 (inactive) and 0.878 (inactive) and 0.94 (inactive)
O=C1c2ccccc2C(=O)c2c1ccc(O)c2O | 0.918 (inactive)
CC(C)NCC(O)c1ccc2ccccc2c1 (stereo unspecified) | 0.951 (inactive) and 0.938 (inactive) and 0.885 (inactive)
CCOC(=O)OC(C)OC1=C(C(=O)Nc2ccccn2)N(C)S(=O)(=O)c2ccccc21 (stereo unspecified) | 0.948 (inactive) and 0.916 (inactive) and 0.845 (inactive)
COc1cc(C(=O)NCc2ccc(OCCN(C)C)cc2)cc(OC)c1OC | 0.938 (inactive) and 0.925 (inactive) and 0.912 (inactive)
Nc1nc2c(ncn2CCC(CO)CO)c(=O)[nH]1 | 0.945 (inactive) and 0.956 (inactive) and 0.874 (inactive)
CC(C)(Oc1ccc(Cl)cc1)C(=O)O | 0.908 (inactive) and 0.929 (inactive) and 0.927 (inactive)

Same assay, conditions: A549 miR-34 inducible, Hoechst nuclei count, 48 h; measured here: relative caspase fold change +Dox/-Dox

Structure (SMILES) | fold change
O=C(Cn1ccnc1[N+](=O)[O-])NCCO | 1.39 and 4.67
Cc1[nH]c(C)c(Cl)c(=O)c1Cl | 4.77 and 1.49
C[C@H]1COc2c(C3(N)CC3)c(F)cc3c(=O)c(C(=O)O)cn1c23 | 0.784 and 0.738
CC(C)(O)c1ccccc1CC[C@@H](SCC1(CC(=O)O)CC1)c1cccc(/C=C/c2ccc3ccc(Cl)cc3n2)c1 | 1.4
CCN1CCN(c2cc3c(cc2F)c(=O)c(C(=O)O)cn3C2CC2)CC1 | 1.31 and 5.17 and 1.41
CCN1CC(CCN2CCOCC2)C(c2ccccc2)(c2ccccc2)C1=O (stereo unspecified) | 1.42 and 1.3
COC(=O)CCc1ccc(OCC(O)CNC(C)C)cc1 (stereo unspecified) | 0.838 and 0.901 and 1.51
CC(=O)Nc1ccc(OCC(O)CNC(C)C)cc1 (stereo unspecified) | 1.35 and 1.11
Cc1ccc(C(=O)c2ccc(CC(=O)O)n2C)cc1 | 1.2 and 2.52 and 1.03
CN1CCN(c2c(F)cc3c(=O)c(C(=O)O)cn4c3c2SCC4)CC1 | 0.702 and 1.33 and 0.919
COc1cc(N)c(Cl)cc1C(=O)NC1CCN(Cc2ccccc2)CC1 | 0.965
O=C(O)P(=O)(O)O | 0.852 and 3.28
CCCCCCCCCCCCCCCCOP(=O)([O-])OCC[N+](C)(C)C | 0.961 and 1.28
CN(C)CCCSc1ccccc1NC(=O)/C=C/c1ccccc1 | 0.895 and 0.508
CC(C)(C(=O)c1cccnc1)c1cccnc1 | 1.43 and 1.26 and 2.87
NC(=NCCCCCCN=C(N)/N=C(\N)Nc1ccc(Cl)cc1)/N=C(\N)Nc1ccc(Cl)cc1 | 1.13 and 3.13
CC1(C)S[C@@H]2[C@H](NC(=O)[C@H](N)c3ccccc3)C(=O)N2[C@H]1C(=O)O | 0.845 and 0.857 and 1.14
CC1CCc2cc(F)cc3c(=O)c(C(=O)O)cn1c23 (stereo unspecified) | 1.2 and 1.04 and 2.46
CC1(C)O[C@@H]2C[C@H]3[C@@H]4CCC5=CC(=O)CC[C@]5(C)[C@@]4(F)[C@@H](O)C[C@]3(C)[C@]2(C(=O)CCl)O1 | 1.34
CCN(CC)C(=O)N1CCN(C)CC1 | 1.19 and 0.187 and 0.88

Structure (SMILES) | fold change
COc1ccc(C(=O)NCc2ccc(OCCN(C)C)cc2)cc1OC | 0.68 and 1.38 and 1.73
CC(Oc1c(Cl)cccc1Cl)C1=NCCN1 (stereo unspecified) | 0.839 and 1.76 and 1.47
CN1CCCCC1CCN1c2ccccc2Sc2ccc(S(C)=O)cc21 (stereo unspecified) | 1.32 and 2.22 and 1.93
CN1C(C)(C)CCCC1(C)C | 1
CN(CCCN1c2ccccc2CCc2ccccc21)CC(=O)c1ccc(Cl)cc1 | 1.92 and 1.33
CCOC(=O)C1=C(C)NC(C)=C(C(=O)OCC)C1c1ccccc1/C=C/C(=O)OC(C)(C)C | 0.737
CC(C(=O)O)c1ccc(C(=O)c2cccs2)cc1 (stereo unspecified) | 1.16 and 0.84 and 2.46
NC(N)=Nc1nc(CSCC/C(N)=N/S(N)(=O)=O)cs1 | 1.04 and 0.96 and 0.999
CC(=O)Nc1ccc(CC(=O)O)cc1 | 1.68
CC(=O)OC/C=C(C)/C=C/C=C(C)/C=C/C1=C(C)CCCC1(C)C | 1.05
Cn1c(=O)c2c(ncn2CCO)n(C)c1=O | 1.24
CN(C)/N=N/c1nc[nH]c1C(N)=O | 1.29 and 2.08
C[C@@](Cc1ccc(O)c(O)c1)(NN)C(=O)O | 1.15 and 0.758 and 1.14
O=C1c2ccccc2C(=O)c2c1ccc(O)c2O | 1.48
CC(C)NCC(O)c1ccc2ccccc2c1 (stereo unspecified) | 0.594 and 1.29 and 1.16
CCOC(=O)OC(C)OC1=C(C(=O)Nc2ccccn2)N(C)S(=O)(=O)c2ccccc21 (stereo unspecified) | 1.05 and 0.416 and 1.29
COc1cc(C(=O)NCc2ccc(OCCN(C)C)cc2)cc(OC)c1OC | 0.8 and 0.443 and 2.44
Nc1nc2c(ncn2CCC(CO)CO)c(=O)[nH]1 | 1.67 and 0.466 and 0.841
CC(C)(Oc1ccc(Cl)cc1)C(=O)O | 1.01 and 0.543 and 0.953
